Data taken from PubChem BioAssay AID651598 (Sanford-Burnham Center for Chemical Genomics, 2012).
Several values for one entry are separate records, joined by “and”; a condition that tells them apart may be missing. Equal entries are not always repeated.

What follows are compounds tested against Apelin receptor (Homo sapiens) (UniProt P35414) (assay: APJ beta-arrestin recruitment blockade alongside CXCR6 – cell-based, DiscoveRx, panel, CHO-K1, counter-screen for CXCR6 antagonist project, SAR follow-up (AID 651598)). Conditions: CHO-K1 PathHunter beta-arrestin luminescence, antagonist mode; run 6, at 80 µM (top of the series).
Chain of Apelin receptor (Homo sapiens) (P35414 whole entry, looked up): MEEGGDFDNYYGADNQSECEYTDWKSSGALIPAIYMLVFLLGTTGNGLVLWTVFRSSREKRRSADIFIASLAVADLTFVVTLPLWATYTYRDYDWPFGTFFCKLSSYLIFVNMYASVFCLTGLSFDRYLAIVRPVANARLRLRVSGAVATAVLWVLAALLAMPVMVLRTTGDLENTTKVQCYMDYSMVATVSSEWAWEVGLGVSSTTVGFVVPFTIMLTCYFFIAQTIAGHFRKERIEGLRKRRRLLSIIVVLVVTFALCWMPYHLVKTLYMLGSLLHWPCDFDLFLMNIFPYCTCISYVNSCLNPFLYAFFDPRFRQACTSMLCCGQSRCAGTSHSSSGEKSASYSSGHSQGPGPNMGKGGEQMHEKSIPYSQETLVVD

Row | SMILES | inhibition
1 | COc1cc(C(=O)NC2CCN(CC(=O)Nc3ccccc3)CC2)cc(OC)c1OC | -2.93%
2 | COc1cc(C(=O)NC2CC3CCCC(C2)N3CC(=O)Nc2ccccc2)cc(OC)c1OC (stereo not drawn) | 9.24% and -4.02% and 20.6%
3 | COc1cc(C(=O)NC2CC3CCC(C2)N3CC(=O)Nc2ccccc2)cc(OC)c1OC (stereo not drawn) | 10.4% and -17.1%
